Results as given in PubChem BioAssay AID1159580 (chemical genetic matrix, 2015).
About 2,000 (36%) of roughly 5,500 compounds were called active. Roughly 18% stayed inconclusive and do not appear here. The list shows a part of the results. Values without a mark were called inactive. Cut-off read from the data, not from the text of the source: active = normalized growth mostly below about 0.91 (no sharp cut-off); inconclusive = no clear call, values can overlap the other calls; inactive = mostly above about 0.92.

Assay: chemical genetic growth profiling, strain panel (AID 1159580);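 note: tested at 20 µM; growth read once vehicle control cultures reached saturation at 30 °C; 1 = growth at the plate median or of vehicle wells; lower values mean less growth of the strain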
Conditions: S. cerevisiae deletion strains, growth OD
[1] = locus YAL013W, strain DEP1, active compounds read low
[2] = locus YMR307W, strain GAS1, active compounds read low
[3] = locus YNL128W, strain TEP1, active compounds read low
[4] = locus YNL153C, strain GIM3, active compounds read low
[5] = locus YPL055C, strain LGE1, active compounds read low
[6] = locus YAL040C, strain CLN3, active compounds read low
[7] = locus YCL061C, strain MRC1 (second series), active compounds read low
[8] = locus YDR150W, strain NUM1, active compounds read low
[9] = locus YDR363W, strain ESC2, active compounds read low
[10] = locus YER002W, strain NOP16, active compounds read low
[11] = locus YGR229C, strain SMI1, active compounds read low
[12] = locus YNL175C, strain NOP13, active compounds read low
[13] = locus YNL197C, strain WHI3, active compounds read low
[14] = locus YNL224C, strain SQS1, active compounds read low
[15] = locus YOR083W, strain WHI5 (second series), active compounds read low

`CC1=CC(=O)C2=C(C)CC[C@@H]3[C@H](OC(=O)[C@H]3C)[C@@H]12` gave a normalized growth [1] of 1, a normalized growth (locus YBR021W, strain FUR4, active compounds read low) of 0.965 and a normalized growth (locus YBR229C, strain ROT2, active compounds read low) of 0.987. For the same molecule, the normalized growth (locus YCL029C, strain bik1, active compounds read low) was 0.975, the normalized growth (locus YDL035C, strain GPR1, active compounds read low) was 0.998 and the normalized growth (locus YDL074C, strain BRE1, active compounds read low) was 0.986. The normalized growth (locus YDL101C, strain DUN1, active compounds read low) was 0.995, the normalized growth (locus YDL185W, strain tfp1, active compounds read low) was 0.978 and the normalized growth (locus YDL192W, strain arf1, active compounds read low) was 1.01. For the same molecule, the normalized growth (locus YDR101C, strain arx1, active compounds read low) was 0.981, the normalized growth (locus YDR162C, strain NBP2, active compounds read low) was 1.01 and the normalized growth (locus YDR318W, strain mcm21, active compounds read low) was 1. It also gave a normalized growth (locus YDR388W, active compounds read low) of 0.981, a normalized growth (locus YDR502C, strain sam2, active compounds read low) of 0.983 and a normalized growth (locus YEL061C, strain CIN8, active compounds read low) of 0.997. The normalized growth (locus YER110C, active compounds read low) was 0.979, the normalized growth (locus YER155C, strain BEM2, active compounds read low) was 0.987 and the normalized growth (locus YER167W, strain BCK2, active compounds read low) was 0.992. For the same molecule, the normalized growth (locus YGL078C, strain dbp3, active compounds read low) was 0.977, the normalized growth (locus YGL086W, strain mad1, active compounds read low) was 0.979 and the normalized growth (locus YGL248W, strain PDE1, active compounds read low) was 1.01. The normalized growth (locus YGR135W, strain pre9, active compounds read low) was 0.997, the normalized growth (locus YGR252W, strain gcn5, active compounds read low) was 1.07 and the normalized growth (locus YHR030C, strain SLT2, active compounds read low) was 0.99. It also gave a normalized growth (locus YHR079C, strain IRE1 (second series), active compounds read low) of 0.985, a normalized growth (locus YHR094C, strain hxt1, active compounds read low) of 0.991 and a normalized growth (locus YHR129C, strain ARP1, active compounds read low) of 0.997. The normalized growth (locus YHR200W, strain rpn10, active compounds read low) was 0.998, the normalized growth (locus YIL066C, strain RNR3, active compounds read low) was 0.999 and the normalized growth (locus YIL073C, strain SPO22, active compounds read low) was 0.99. The normalized growth (locus YIL125W, strain kgd1, active compounds read low) was 0.986, the normalized growth (locus YIR030C, strain dcg1, active compounds read low) was 0.985 and the normalized growth (locus YJL095W, strain BCK1, active compounds read low) was 1.04. It also gave a normalized growth (locus YJL134W, strain LCB3, active compounds read low) of 0.992, a normalized growth (locus YJL168C, strain set2, active compounds read low) of 0.984 and a normalized growth (locus YJL187C, strain SWE1 (second series), active compounds read low) of 1.01. It also gave a normalized growth (locus YJR043C, strain POL32, active compounds read low) of 1.01, a normalized growth (locus YKL009W, strain mrt4, active compounds read low) of 1 and a normalized growth (locus YKL068W, active compounds read low) of 0.985. The normalized growth (locus YKL085W, strain MDH1 (second series), active compounds read low) was 0.995, the normalized growth (locus YKL085W, strain MDH1, active compounds read low) was 0.995 and the normalized growth (locus YKL190W, strain CNB1, active compounds read low) was 1.01. It also gave a normalized growth (locus YKR001C, strain vps1, active compounds read low) of 0.965, a normalized growth (locus YLR039C, strain RIC1, active compounds read low) of 1.02 and a normalized growth (locus YLR058C, strain SHM2, active compounds read low) of 1. The normalized growth (locus YLR102C, strain apc9, active compounds read low) was 0.981, the normalized growth (locus YLR262C, strain YPT6, active compounds read low) was 1.01 and the normalized growth (locus YLR268W, strain sec22, active compounds read low) was 0.976. For the same molecule, the normalized growth (locus YLR330W, strain CHS5, active compounds read low) was 0.993, the normalized growth (locus YLR342W, strain FKS1 (second series), active compounds read low) was 0.989 and the normalized growth (locus YLR371W, strain rom2, active compounds read low) was 0.959. It also gave a normalized growth (locus YLR418C, strain cdc73, active compounds read low) of 1.01, a normalized growth (locus YML016C, strain PPZ1, active compounds read low) of 0.99 and a normalized growth (locus YML032C, strain rad52, active compounds read low) of 1.01. For the same molecule, the normalized growth (locus YML124C, strain tub3, active compounds read low) was 0.989, the normalized growth (locus YMR078C, strain ctf18, active compounds read low) was 1 and the normalized growth (locus YMR223W, strain ubp8, active compounds read low) was 1.03. For the same molecule, the normalized growth [2] was 1, the normalized growth (locus YNL067W, strain RPL9B, active compounds read low) was 1.02 and the normalized growth [3] was 0.984. For the same molecule, the normalized growth [4] was 1.01, the normalized growth (locus YNL233W, strain BNI4, active compounds read low) was 1 and the normalized growth (locus YNL250W, strain rad50, active compounds read low) was 0.995. For the same molecule, the normalized growth (locus YNL271C, strain bni1, active compounds read low) was 0.984, the normalized growth (locus YNL298W, strain CLA4, active compounds read low) was 0.99 and the normalized growth (locus YNL307C, strain MCK1, active compounds read low) was 0.971. For the same molecule, the normalized growth (locus YNL322C, strain KRE1, active compounds read low) was 1, the normalized growth (locus YNR052C, strain pop2, active compounds read low) was 0.996 and the normalized growth (locus YOL012C, strain htz1) was 0.989. The normalized growth (locus YOL147C, strain pex11, active compounds read low) was 0.987, the normalized growth (locus YOR061W, strain CKA2, active compounds read low) was 0.992 and the normalized growth (locus YOR069W, strain VPS5, active compounds read low) was 0.986. The normalized growth (locus YOR136W, strain idh2, active compounds read low) was 0.971, the normalized growth (locus YOR144C, strain elg1, active compounds read low) was 0.988 and the normalized growth (locus YOR184W, strain ser1, active compounds read low) was 0.974. The normalized growth (locus YOR316C, strain cot1, active compounds read low) was 0.984, the normalized growth [5] was 0.999 and the normalized growth (locus YPR119W, strain clb2, active compounds read low) was 1. The normalized growth (locus YPR141C, strain kar3, active compounds read low) was 0.98, the normalized growth (locus YPR163C, strain tif3, active compounds read low) was 0.978 and the normalized growth (locus YPR167C, strain met16, active compounds read low) was 1.02. It also gave a normalized growth (strain wtn01, active compounds read low) of 0.971.
`CC(C)(C)c1cc(C=C(C#N)C#N)cc(C(C)(C)C)c1O` showed a normalized growth [6] of 0.965, a normalized growth [7] of 1.01 and a normalized growth [8] of 1.01. It also gave a normalized growth [9] of 1.03, a normalized growth [10] of 1.02 and a normalized growth [11] of 1.02. It also gave a normalized growth [2] of 0.999, a normalized growth [3] of 0.973 and a normalized growth [4] of 0.821. For the same molecule, the normalized growth [12] was 0.943, the normalized growth [13] was 0.884 (active) and the normalized growth [14] was 0.931. The normalized growth [15] was 0.85 (active) and the normalized growth (locus YPL241C, strain CIN2, active compounds read low) was 1.
Work on `COc1cc(C=C(C#N)C#N)cc(O)c1O` yielded a normalized growth [1] of 1.01, a normalized growth [6] of 0.941 and a normalized growth [7] of 0.979. It also gave a normalized growth [9] of 0.997, a normalized growth [10] of 1 and a normalized growth (locus YGR078C, strain PAC10, active compounds read low) of 0.982. The normalized growth (locus YMR263W, strain SAP30, active compounds read low) was 0.993, the normalized growth [2] was 0.993 and the normalized growth [3] was 0.968. It also gave a normalized growth [12] of 0.972, a normalized growth [13] of 0.978 and a normalized growth [14] of 0.969. The normalized growth [15] was 0.997 and the normalized growth [5] was 1.01.
For `N#CC(C#N)=Cc1ccc(O)c(O)c1`, the normalized growth [1] was 1, the normalized growth [6] was 1.01 and the normalized growth [7] was 1. It also gave a normalized growth [8] of 0.998, a normalized growth [9] of 1.02 and a normalized growth [10] of 0.992. It also gave a normalized growth [11] of 0.982, a normalized growth (locus YJR075W, strain HOC1, active compounds read low) of 0.959 and a normalized growth [2] of 0.988. For the same molecule, the normalized growth [12] was 0.998, the normalized growth [13] was 0.995 and the normalized growth [14] was 0.998. It also gave a normalized growth [15] of 1.03.
